Assay outcomes as filed in PubChem BioAssay.
SMN2 splice up = qHTS Assay for Enhancers of SMN2 Splice Variant Expression; HEK293 SMN2-luciferase splicing reporter, luminescence, 30-36 h; Potency, µM (highest dose often 46.1 µM), for inactives: at the highest dose activity change, positive = activation, most hits filed as activators; actives 2.8% (n = 210,000); AID 1458, 2008; note: % of control where 0% means no effect; nearly all actives have a fitted effect of over 55% in size
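HEK293 cells carry an SMN2 minigene-luciferase reporter in which exon 7 inclusion puts luciferase in frame. Cells were seeded at 2000 cells/well, attached for 10-12 hours, then exposed to compounds for 30-36 hours at 37C before ONE-Glo luminescence.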
Rab9 promoter act = qHTS Assay for Rab9 Promoter Activators; Huh7 Rab9 promoter-luciferase reporter, luminescence, 24 h; Potency, µM (top dose mostly 9.22 µM), for the others: top-dose activation, negative = inhibition, actives largely listed as activators; actives 2.8% (n = 320,000); AID 485297, 2010; note: % of control where 0% means no effect; nearly all actives have a fitted effect of over 60% in size
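Using Huh7 cells stably transfected with Rab9 promoter–luciferase, compounds were incubated 24 h at 37 °C, 5% CO2; luciferase luminescence was read 10 min after reagent addition.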
NPC1 prom act = qHTS Assay for NPC1 Promoter Activators | Huh7 NPC1 promoter luciferase reporter, 24 h | Potency, µM (top dose mostly 9.22 µM), for inactives: top-dose activation, usual class: activators | actives 2.4% (n = 320,000) | AID 485313, 2010; note: % of control where 0% means no effect; nearly all actives have a fitted effect of over 60% in size
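Luminescence read-out of NPC1 promoter-driven luciferase in stably transfected Huh7 cells; compounds delivered in DMSO and left 24 h at 37C, 5% CO2, qHTS titration format.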
Luc counter = Counterscreen for Luciferase (Kinase-Glo TM) Inhibition | Luciferin 4-monooxygenase (Photuris pensylvanica), Q27757 | Kinase-Glo luciferase, ATP luminescence, 8 min | Potency, µM (series often up to 38.3 µM), inactives show at the highest dose activity change, negative = inhibition, actives largely listed as inhibitors | actives 0.28% (n = 200,000); note: % is set by controls: 0 for no effect and ±100 for the full control effect; nearly all actives have a fitted effect of over 60% in size
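Luminescence was the read-out, taken after 8-minute incubation at ambient temperature. Luciferase turned over luciferin with 10 uM ATP in imidazole pH 7.2 buffer containing KCl, MgCl2, Tween 20 and BSA.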
FLuc counter = qHTS profiling assay for firefly luciferase inhibitor/activator using purifed enzyme and Km concentrations of substrates (counterscreen for miR-21 project) | Luciferin 4-monooxygenase (Photinus pyralis), P08659 | purified FLuc, Km substrates, luminescence inhibition | Potency, µM (top dose mostly 57.5 µM), inactives show top-dose activity change, negative = inhibition, most hits filed as inhibitors | actives 6.9% (n = 360,000);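 note: plate controls were vehicle for no effect and reference inhibitor for full effect; nearly all actives have a fitted effect of over 55% in size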
Target sequence (P08659 whole entry, looked up): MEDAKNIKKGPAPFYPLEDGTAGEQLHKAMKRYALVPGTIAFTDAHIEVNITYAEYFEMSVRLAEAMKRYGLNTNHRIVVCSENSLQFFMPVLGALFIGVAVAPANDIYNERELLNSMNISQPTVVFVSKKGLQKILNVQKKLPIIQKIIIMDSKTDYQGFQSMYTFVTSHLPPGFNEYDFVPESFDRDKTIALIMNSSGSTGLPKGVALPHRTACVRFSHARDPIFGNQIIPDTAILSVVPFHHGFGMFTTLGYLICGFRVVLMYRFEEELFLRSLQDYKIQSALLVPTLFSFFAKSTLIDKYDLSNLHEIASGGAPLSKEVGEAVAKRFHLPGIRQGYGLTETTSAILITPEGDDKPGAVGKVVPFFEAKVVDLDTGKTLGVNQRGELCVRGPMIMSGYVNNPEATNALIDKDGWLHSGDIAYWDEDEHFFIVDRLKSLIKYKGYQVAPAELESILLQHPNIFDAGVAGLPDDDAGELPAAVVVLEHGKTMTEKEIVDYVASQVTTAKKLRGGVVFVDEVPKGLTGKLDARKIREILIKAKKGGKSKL
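Biochemical qHTS of compounds, final roughly 60 µM downward over six points, against 10 nM purified firefly luciferase using Km concentrations of substrates (10 uM D-luciferin, 10 uM ATP) in Tris acetate pH 7.5 buffer; luminescence output.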
The depositor's hits bear a star; u = inconclusive; x = no result shown; [ ] = dose if it differs, or a comment. Sampled rows, rich in hits. Any-hit rate of the full collection: about 7.3%. Calls come from the whole dose curve; as a rule, active = well fitted curve in the direction sought with a large enough effect; inconclusive = small, poorly fitted or top-dose-only effect, or another doubt; inactive = no such curve, though single readings can be large; an effect the other way counts as inactive or inconclusive. Potency is the fitted concentration of half-maximal effect.

SMILES	SMN2 splice up	Rab9 promoter act	NPC1 prom act	Luc counter	FLuc counter
O=C(CSc1nnc(NC(=O)c2ccco2)s1)Nc1ccc2c(c1)OCCO2	6%	0%	9%	-3%	13µM*
CCN(CC)c1ccc(NC(=O)c2cc(Cl)ccc2OC)cc1	4%	16%	16%	17%	15µM*
CCN1CCN(c2ccc(NC(=O)c3ccc4c(c3)OCCO4)cc2C)CC1	x	1.6µM*	2.8µM*	x	6.7µM*
O=C(Nc1ccc(N=Nc2ccccc2)cc1)c1ccc(Cl)cc1Cl	-4%	2%	-8%	2%	2%
O=C(N/N=C/C(Br)=C\c1ccccc1)c1ccco1	x	4µM*	2.5µM*	x	3µM*
COc1cccc(NC(=O)c2ccccc2F)c1	x	3.5µM*	4µM*	x	6µM*
O=C(NCCCl)c1ccc(OCc2ccccc2)cc1Cl	13µM*	1.6µM*	u	-2%	u
NNc1nc2ccccc2nc1C(F)(F)F	-31%	-9%	1%	-5%	-12%
c1ccc(SCCSc2ccccc2)cc1	4%	x	x	x	x
N#CC(C#N)=c1ccc2c(c1)N1C3=C(CCCC3)CC3CCCCC31N=2 (stereo not drawn)	-108%	1%	-5%	u	12µM*
O=C(/C=C/c1ccc(F)cc1)OCC(=O)c1ccc[nH]1	x	16%	10%	x	u
Oc1ccccc1/C=N/Nc1ncc(Br)cn1	-73%	25%	-3%	-5%	u
CCOC(=O)c1sc(N2C(=O)c3oc4cc(C)c(C)cc4c(=O)c3C2c2ccc(C)cc2)nc1C (stereo not drawn)	30%	x	x	x	3%
Cc1ccc2nc(/C(C#N)=C\c3ccc(Oc4ccc(C(F)(F)F)cc4[N+](=O)[O-])cc3)[nH]c2c1	-7%[1.84 µM]	-5%	-7%	0%	7%
COc1ccc(OC)c(Nc2cc(C(=O)NCc3ccccc3)c3ccccc3n2)c1	2%	x	x	x	-8%
Cc1cc(O)c(C(=O)/C=C/c2cccc([N+](=O)[O-])c2)c(=O)o1	x	-16%	-13%	x	21µM*
Cc1cc(C)c(S(=O)(=O)Nc2cccc(-c3cn4ccccc4n3)c2)c(C)c1	x	x	x	x	9.5µM*
CCN(CC)C(=S)SCC(=O)c1ccccc1	13µM*	2.8µM*	2.2µM*	6%	12µM*
Cc1nc(Cl)cc(N/N=C/c2ccc(O)cc2)n1	x	6%	15%	x	21µM*
O=c1oc(-c2cccc([N+](=O)[O-])c2)nc2ccccc12	x	18%	15%	x	u
COc1ccc(CCNC(=O)c2ccc3c(c2)ncn3-c2ccc(C(C)C)cc2)cc1OC	x	x	x	x	-3%
CCOC(=O)c1ccccc1NC(=O)c1c2c(nc3ccccc13)C(=O)N(C1CCCCC1)C2	x	x	x	x	0%
COc1ccccc1NC(=O)c1ccc(COc2ccc3c(c2)CCC3)cc1	11µM*	24%	21%	4%	-2%
CNC(=S)N/N=C/c1cn(CCOc2ccc(OC)cc2)c2ccccc12	u	-3%	-1%	-1%	21µM*
COc1ccc(OCc2cc(C(=O)N(C)Cc3cc(C4CC4)n[nH]3)no2)c(Cl)c1	x	2.8µM*	3.5µM*	x	12µM*
SMILES	SMN2 splice up	Rab9 promoter act	NPC1 prom act	Luc counter	FLuc counter
CCC(C)CCCCC(=O)N[C@@H](CCN)C(=O)N[C@H](C(=O)N[C@@H](CCN)C(=O)N[C@H]1CCNC(=O)C([C@@H](C)O)NC(=O)[C@@H](CCN)NC(=O)[C@H](CCN)NC(=O)[C@H](CC(C)C)NC(=O)[C@@H](CC(C)C)NC(=O)[C@H](CCN)NC1=O)[C@@H](C)O (stereo partly drawn)	x	x	x	1%[39.9 µM]	x
CC(C)CC(=O)Nc1nnc(-c2ccco2)s1	26%	2.5µM*	u	18%	u
CCOc1cccc(C(=O)Nc2ccc(NC(=O)c3ccccc3)c(C)c2)c1	x	2%	0%	x	13µM*
Cc1nc(-c2ccc(NC(=O)CC(C)C)cc2)cs1	11µM*	3.2µM*	2.8µM*	-11%	7.6µM*
CN(C(=O)c1ccc2c(Cl)c3c(nc2c1)CCC3)c1ccccc1	x	u	u	12%	21µM*
O=C(Cc1cccs1)Nc1ccc(Cl)cc1	u	25%	15%	0%	u
COc1ccc(F)cc1S(=O)(=O)Nc1ccc2c(c1)CCCN2C(=O)c1cccs1	x	x	x	x	-16%
COc1ccc(Oc2ccc(N/C=C3/CCCC3=O)cc2)cc1	-10%[1.84 µM]	13%	-2%	-1%	0%
CC(=O)N1N=C(c2ccc(C)o2)CC1c1ccc(Br)cc1 (stereo not drawn)	u	u	2.5µM*	-1%	u
COc1ccc(CNC(=O)CCCN2C(=O)COc3ccc(C)cc32)cc1	12%	x	x	x	-11%
